Screens deposited in PubChem by Broad Institute.
NOMO-1 viab – STK33 inhibitor candidate reducing NOMO-1 cell viability; 7.5% of 37,000 active; NOMO-1 AML viability, CellTiter-Glo luminescence, 72 h; inhibition, % (no concentration beside the values); in the data active = inhibition above about 80%; inconclusive = no clear call, values can overlap the other calls
Hedgehog inh – Sonic Hedgehog pathway inhibition; Shh-LIGHT2 Gli-luciferase reporter, 30 h; inhibition, % (no concentration beside the values); 2.1% of 22,000 active; AID 2313;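 active = mean inhibition across valid replicates above about 65%, limit read from the data; inconclusive = mean under the limit, yet half or more replicates past it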;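 note: pathway switched on by Shh-conditioned medium diluted 1 in 25 in low serum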
MITF inhib – inhibitors of MITF; AID 2240; 0.28% of 37,000 active; TRPM1 promoter luciferase, luminescence, 24 h; inhibition, % (test concentration not listed); in the data active = inhibition above about 85%; inconclusive = no clear call, values can overlap the other calls; inactive = below about 68%;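 note: human melanocyte line stably carrying TRPM1 promoter luciferase reporter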
The depositor's hits bear a star; ? = inconclusive; . = no result given. In the library only some 7.8% were active in any assay of this set; here they are far more common.

SMILES	NOMO-1 viab	Hedgehog inh	MITF inhib
C[C@H]1CN([C@@H](C)CO)C(=O)Cc2cc(NC(=O)CCCCCC(=O)Nc3ccccc3N)ccc2O[C@@H]1CN(C)CC1CCCCC1	102*	.	-11
O=C1C(Nc2ccccc2)=CC(=O)c2ncccc21	142*	94*	97*
COc1cc(CO)ccc1OCc1cccc(C(=O)O)c1	19	.	93*
O=C(Nc1ccc(-c2nc3cc(NC(=O)C4CCCCC4)ccc3o2)cc1)C1CCCCC1	99*	33	5
C[C@@H]1CN([C@H](C)CO)C(=O)Cc2cc(NS(=O)(=O)c3ccc(Cl)cc3)ccc2O[C@H]1CN(C)Cc1ccccc1	46	1	-11
Cc1cc(NC(=O)CSc2nnc(-c3ccccc3)n2-c2ccc(F)cc2)ccc1Br	5	.	3
O=C(CCSc1nc2ccccc2s1)N1CCOCC1	1	.	-22
Cc1c(Cl)cccc1N(CC(=O)Nc1ccc(I)cc1)S(C)(=O)=O	20	.	-21
COc1ccc(C(=O)CSc2n[nH]c(-c3ccc(C)cc3)n2)cc1	14	.	-37
COc1ccc(CN(C)C[C@H]2Oc3ccc(NC(=O)Nc4ccc(C(F)(F)F)cc4)cc3CC(=O)N([C@@H](C)CO)C[C@@H]2C)cc1	14	18	1
C[C@H](CO)N1C[C@H](C)[C@@H](CN(C)Cc2ccc(Cl)c(Cl)c2)Oc2ccc(NC(=O)Nc3ccccc3)cc2C1=O	?	-24	15
COc1ccc(Cl)cc1NC(=O)CN(C)S(=O)(=O)c1ccc2ccccc2c1	3	.	8
Cc1ccc(S(=O)(=O)N(C)CC(=O)Nc2ccc(C(F)(F)F)cc2)cc1	6	.	18
C[C@@H]1CN([C@H](C)CO)C(=O)c2cccc(NC(=O)NC3CCCCC3)c2O[C@H]1CN(C)C(=O)Nc1ccc(C(F)(F)F)cc1	8	0	-1
Cc1sc2nc(SCC(=O)N3CCC(c4noc5ccc(F)cc45)CC3)n(-c3ccccc3)c(=O)c2c1C	41	.	-1
C[C@@H]1CN([C@@H](C)CO)C(=O)c2cccc(NC(=O)Nc3ccc(C(F)(F)F)cc3)c2O[C@@H]1CN(C)Cc1ccc(-c2ccccc2)cc1	125*	.	8
c1ccc(CN2CCN(Cc3ccccc3)C2c2ccco2)cc1	1	44	-15
C[C@H]1CN([C@@H](C)CO)C(=O)c2cccc(NC(=O)Nc3ccc(F)cc3)c2O[C@@H]1CN(C)S(=O)(=O)c1ccc(Cl)cc1	11	18	-3
COc1ccc([N+](=O)[O-])cc1NC(=O)CN(c1cc(C)ccc1C)S(C)(=O)=O	8	.	-18
COc1ccc(S(=O)(=O)N(C)CC(=O)Nc2cc(C(F)(F)F)ccc2Cl)cc1C	19	.	43
O=C(O)COc1ccc(Cl)cc1C1C2=C(CCCC2=O)NC2=C1C(=O)CCC2	-9	.	-2
C[C@@H]1CN([C@H](C)CO)C(=O)Cc2cc(NS(=O)(=O)c3ccccc3)ccc2O[C@H]1CN(C)Cc1ccc(Oc2ccccc2)cc1	72	29	4
C[C@@H]1CN([C@@H](C)CO)C(=O)c2cc(NC(=O)Nc3ccc4c(c3)OCO4)ccc2O[C@@H]1CN(C)S(=O)(=O)c1ccc(F)cc1	30	23	-3
Cc1ccc2cccc(OCc3nnc(SCC(N)=O)n3C)c2n1	-5	.	10
CCc1ccc(N=Cc2c(O)n(-c3ccccc3)c(=O)c3ccccc23)cc1	120*	-6	-16
SMILES	NOMO-1 viab	Hedgehog inh	MITF inhib
COc1ccccc1NC(=O)c1sc2ncn(CC(=O)Nc3ccccc3C)c(=O)c2c1C	-8	.	28
COc1ccc(-c2nnc(SCC(=O)Nc3ccc(C)cc3C)n2-c2ccccc2)cc1OC	26	.	29
Cc1nc2c([nH]1)C(c1ccc(C(C)C)cc1)C(C#N)=C(N)O2 (stereo unspecified)	42	-9	14
CC(Oc1ccccc1)C(=O)Nc1cc([N+](=O)[O-])ccc1O (stereo unspecified)	3	.	100*
C[C@H](CO)N1C[C@H](C)[C@H](CN(C)Cc2ccc(-c3ccccc3)cc2)Oc2ccc(NC(=O)Nc3ccc(F)cc3)cc2C1=O	104*	.	1
Cc1ccc(NC(=O)CSc2nc3sc(C)c(C)c3c(=O)n2-c2ccc(C)c(C)c2)cc1	26	.	-2
COc1ccc(OCC(=O)Nc2ccc(OC)cc2[N+](=O)[O-])cc1	-11	.	-38
CCc1c(C)nc(SCC(=O)Nc2ccc(OC)cc2)[nH]c1=O	14	.	4
O=C(NCCN1CCOCC1)C1COc2ccccc2O1 (stereo unspecified)	5	.	-6
C[C@H](CO)N1C[C@H](C)[C@H](CN(C)S(=O)(=O)c2ccc(F)cc2)Oc2c(NC(=O)C3CC3)cccc2C1=O	-3	103*	7
COc1ccc(OCC(O)Cn2cnc3ccccc32)cc1 (stereo unspecified)	23	.	-36
COC(=O)c1cc(NC(=O)CSc2nc(Nc3ccccc3)nc(N3CCOCC3)n2)ccc1Cl	117*	.	3
COc1ccc(S(=O)(=O)Nc2ccc3c(c2)C(=O)N([C@H](C)CO)C[C@H](C)[C@@H](CN(C)Cc2ccc(Cl)c(Cl)c2)O3)cc1	51	-5	-7
CCC(=O)Nc1ccc2c(c1)N(CC)C(C)(C)CC2C (stereo unspecified)	99*	29	13
C[C@@H]1CN([C@@H](C)CO)C(=O)c2cc(NC(=O)Nc3ccc(C(F)(F)F)cc3)ccc2O[C@H]1CN(C)Cc1ccc(Cl)c(Cl)c1	115*	27	27
COC(=O)c1cn(CC(=O)NCC2CCCO2)c2ccccc12 (stereo unspecified)	3	.	-12
COc1cccc(Oc2coc3cc(OCC(N)=O)ccc3c2=O)c1	-1	.	-13
COc1ccc(NC(=O)CN(c2ccc(C)c(C)c2)S(C)(=O)=O)c(OC)c1	16	.	-7
Cc1ccc(-c2nc3ccccc3s2)cc1NC(=O)COc1cccc(C)c1C	89*	.	-55
O=C(COc1ccc(Cl)cc1C1C2=C(CCCC2=O)NC2=C1C(=O)CCC2)Nc1ccc(Cl)cc1	116*	.	27
